{"source": "PubChem BioAssay AID2284379", "about": "(EPA ToxCast)", "note": "Results filed as inconclusive are left out. Activity calls are given as the source filed them. The calls were made as follows: active = hit-call score of the fitted dose curve at least 0.9, where 1 is the maximum; inconclusive = response in the unintended direction; inactive = score below 0.9.", "data": [{"test": "ATG_M_32_EcoTox2: Attagene TRANS-FACTORIAL EcoTox-2 HepG2 Assay for M32 Transcription Factor (Internal Marker)", "method": "ATG_EcoTox2 is a cell-based, multiplexed assay created by modifying the existing Attagene TRANS-FACTORIAL system to include a panel of nuclear receptors from some or all the following species: human (Homo sapiens), african clawed frog (Xenopus laevis), rainbow trout (Oncorhynchus mykiss), japanese medaka (Oryzias latipes), and zebrafish (Danio rerio). The ECOTOX2-FACTORIAL format uses HepG2, a human liver cell line, with measurements taken at 24 hours after chemical dosing in a 24-well plate. ATG_M_32_EcoTox2 is one of 29 assay components calculated in the ATG_EcoTox2 assay. It is designed to make measurements of mRNA induction, a form of inducible reporter, as detected with fluorescence intensity signals by Reverse transcription polymerase chain reaction (RT-PCR) and Capillary electrophoresis technology.The assay endpoint ATG_M_32_EcoTox2 was analyzed in the positive analysis fitting direction relative to DMSO as the negative control and baseline of activity. Using a type of inducible reporter, measures of mRNA for gain-of-signal activity can be used to understand the background control at the transcription factor-level as they relate to the gene. Furthermore, this assay endpoint can be referred to as a secondary readout, because this assay has produced multiple assay endpoints where this one serves a background control function. To generalize the intended target to other relatable targets, this assay endpoint is annotated to the background measurement intended target family, where the subfamily is internal marker.\nHuman liver HepG2 cells are transiently transfected with multiple reporter transcription units (MRTUs) in 6-well plates using FuGene 6 reagent (Roche; 3 ml FuGene/1 mg DNA). The MRTU constructs are regulated by a cis-regulating element (promoter). Each RTU expresses a GAL4-UAS that regulates the transcription of a nearby target reporter gene sequence. A major difference between the CIS and TRANS system is that in CIS activities of endogenous TFs are measured, whereas the TRANS assay evaluates changes in activities of exogenous, chimeric NR-Gal4 proteins. […] At the end of 24 hour incubation, total RNA was isolated using TriZol reagent (Invitrogen). The isolated RNA is then reverse-transcribed using oligo(dT) primer and Mo-MLV reverse transcriptase (Invitrogen) with DNAse I (Ambion) treatment for 30 min. The one-tenth of the produced cDNA was amplified by PCR using Taq DNA polymerase (Invitrogen) and two reporter sequence-specific primers. The PCR products were fluorescently labeled by primer extension with 6-arboxyfluorescein (6-FAM) 5'-labeled reporter sequence-specific primer (2 min at 95 C, 20 s at 68 C and 10 min at 72 C) and these products were digested with 5U of HpaI (New England Biolabs) for 2h at 37 C. The fragments were purified using Qiaquick PCR columns (Qiagen), analyzed on an ABI 3130xL genetic analyzer (Applied Biosystems) with peak positions identified by using a set of X-rhodamine (ROX)-labeled MapMarker1000 molecular weight standards (BioVentures). The raw capillary electrophoresis data was processed using Attagraph software (Attagene).", "values": [{"smiles": "O=S(=O)(O)C(F)(F)C(F)(F)C(F)(F)C(F)(F)C(F)(F)C(F)(F)F", "outcome": "inactive"}, {"smiles": "O=P(Oc1ccccc1)(Oc1ccccc1)Oc1ccccc1", "outcome": "inactive"}, {"smiles": "CCCCOCN(C(=O)CCl)c1c(CC)cccc1CC", "outcome": "inactive"}, {"smiles": "[Cl][Sn]([c]1ccccc1)([c]1ccccc1)[c]1ccccc1", "outcome": "inactive"}, {"smiles": "O=C(O)C(F)(F)C(F)(F)C(F)(F)C(F)(F)C(F)(F)C(F)(F)C(F)(F)F", "outcome": "inactive"}]}]}
